Values joined by “and” are separate entries in the source; they are usually repeats but may differ in a detail not shown here. Equal values may be shown once. Results filed as inconclusive are left out. Entries that show only a call come without a potency. Active and inactive are the calls of the source. Calls come from the whole dose curve; as a rule, active = well fitted curve in the direction sought with a large enough effect; inconclusive = small, poorly fitted or top-dose-only effect, or another doubt; inactive = no such curve, though single readings can be large; an effect the other way counts as inactive or inconclusive.
How the values were obtained:
[1] = qHTS assay for measurement of the activity of small molecule inhibitors on Zika virus induced Caspase-3 activity in human iPSC derived neural progenitor cells (hNPCs) (AID 1224857); conditions: hNPCs ZIKV-induced caspase-3/7, Caspase-Glo luminescence, 6 h; series mostly up to 45.7 µM; note: nearly all actives have a fitted effect of over 65% in size; note: potency is the fitted concentration of half-maximal effect
Summary of the method: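 hNPCs seeded 350 cells/well, cultured 16–20 h; compounds added 1 h before ZIKV (2 FFU/cell), 37 C 6 h. Caspase-Glo 3/7 luminescence after 30 min RT; % inhibition from induction scaled to uninfected (0%) and infected (100%) wells.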

[2] = qHTS assay for measurement of the activity of small molecule inhibitors on Zika virus induced Caspase-3 activity in human astrocytoma cells (AID 1224859); conditions: SNB-19 ZIKV-induced caspase-3/7, luminescence, 6 h; series mostly up to 45.7 µM
Summary of the method: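 Luminescence read-out (Caspase-Glo 3/7, 30 min RT) of caspase activity in SNB-19 cells infected 6 h with ZIKV, 2 FFU/cell, after 1 h compound pretreatment; % inhibition from induction normalised to uninfected (0%) and infected (100%) wells.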

[3] = qHTS assay to identify small molecule inhibitors of chordoma cells - UCH-1 (AID 1259355); conditions: UCH-1 chordoma viability, CellTiter-Glo, 48 h, combination, with auranofin plus four topoisomerase inhibitors; series mostly up to 46.1 µM; note: nearly all actives have a fitted effect of over 55% in size; note: potency is the fitted concentration of half-maximal effect
Summary of the method: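 Cells (800/well) were seeded and left overnight at 37 C, 5% CO2, then treated with drugs at 15 concentrations plus a combination mix of auranofin, camptothecin, doxorubicin, rubitecan and topotecan. Viability after 48hr was read by CellTiter-Glo luminescence.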

[4] = qHTS assay to identify small molecule inhibitors of chordoma cells - UCH-2 (AID 1259356); conditions: UCH-2 chordoma viability, CellTiter-Glo ATP luminescence, 48 h; series mostly up to 46.1 µM; note: potency is the fitted concentration of half-maximal effect
[5] = P-glycoprotein substrates identified in KB-8-5-11 adenocarcinoma cell line, qHTS therapeutic library screen (AID 1346987); conditions: KB-8-5-11 (P-gp overexpressing) viability, CellTiter-Glo, 72 h; series mostly up to 44.5 µM; note: nearly all actives have a fitted effect of over 65% in size; note: potency is the fitted concentration of half-maximal effect
Summary of the method: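 P-gp-mediated resistance screen: KB-8-5-11 cells treated 72 h with compounds in dose-response. CellTiter-Glo viability.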

## Nc1nc(Cl)nc2c1ncn2[C@@H]1O[C@H](CO)[C@@H](O)[C@@H]1F
[1]
  Potency: inactive
[2]
  outcome: inactive
[3]
  Potency: inactive
[4]
  Potency: inactive

## Nc1ccc(S(=O)(=O)Nc2cnc3ccccc3n2)cc1
[1]
  Potency: inactive
[2]
  outcome: inactive
[3]
  Potency: inactive
[4]
  Potency: inactive
[5]
  Potency: inactive

## Oc1ccc(Cl)cc1Cc1cc(Cl)ccc1O
[1]
  Potency: inactive
[2]
  outcome: inactive
[3]
  Potency: inactive
[4]
  Potency: inactive

## O=C1OC2(c3ccccc31)c1cc(Br)c(O)c(Br)c1Oc1c2cc(Br)c(O)c1Br
[1]
  Potency: inactive
[2]
  outcome: inactive
[3]
  Potency: inactive
[4]
  Potency: inactive
[5]
  Potency: inactive

## OC[C@H]1O[C@@H](Oc2ccc(O)cc2)[C@H](O)[C@@H](O)[C@@H]1O
[1]
  Potency: inactive
[2]
  outcome: inactive
[3]
  Potency: inactive
[4]
  Potency: inactive
[5]
  Potency: inactive

## CCN(CC)CCNC(=O)COc1ccc(OC)cc1
[1]
  Potency: inactive
[2]
  outcome: inactive
[3]
  Potency: inactive
[4]
  Potency: inactive
[5]
  Potency: inactive

## O=C(O)CCNC(=O)c1ccccc1
[1]
  Potency: inactive
[2]
  outcome: inactive
[3]
  Potency: inactive
[4]
  Potency: inactive
[5]
  Potency: inactive

## FC(F)(F)C(F)(F)C(F)(F)C(F)(F)C(F)(F)C(F)(F)C(F)(F)C(F)(F)Br
[1]
  Potency: inactive
[2]
  outcome: inactive
[3]
  Potency: inactive
[4]
  Potency: inactive
[5]
  Potency: inactive

## C#C[C@]1(O)CC[C@H]2[C@@H]3CCC4=Cc5oncc5C[C@]4(C)[C@H]3CC[C@@]21C
[1]
  Potency: inactive
[2]
  outcome: inactive
[3]
  Potency: inactive
[4]
  Potency: inactive
[5]
  Potency: 4.61 µM (active)

## CC[N+](C)(CC)CCOC(=O)C(O)(c1ccccc1)C1CCCCC1 (stereo not drawn)
[1]
  Potency: inactive
[2]
  outcome: inactive
[3]
  Potency: inactive
[4]
  Potency: inactive
[5]
  Potency: inactive

## NC(=S)N/N=C/c1cccnc1
[1]
  Potency: inactive
[2]
  outcome: inactive
[3]
  Potency: inactive
[4]
  Potency: inactive
[5]
  Potency: inactive

## COc1ccc(/C=N/NC(=O)c2ccncc2)cc1OC
[1]
  Potency: inactive
[2]
  outcome: inactive
[3]
  Potency: inactive
[4]
  Potency: inactive
[5]
  Potency: inactive

## CCCN(CCC)S(=O)(=O)c1ccc(C(=O)O)cc1
[1]
  Potency: inactive
[2]
  outcome: inactive
[3]
  Potency: inactive
[4]
  Potency: inactive
[5]
  Potency: inactive

## COc1cc([C@H]2Oc3cc([C@H]4Oc5cc(O)cc(O)c5C(=O)[C@@H]4O)ccc3O[C@@H]2CO)ccc1O
[1]
  Potency: inactive
[2]
  outcome: inactive
[3]
  Potency: inactive
[4]
  Potency: inactive
[5]
  Potency: inactive

## CC(=C(CCOC(=O)C(C)C)SSC(CCOC(=O)C(C)C)=C(C)N(C=O)Cc1cnc(C)nc1N)N(C=O)Cc1cnc(C)nc1N
[1]
  Potency: 11.2 µM (active)
[2]
  outcome: inactive
[3]
  Potency: inactive
[4]
  Potency: inactive
[5]
  Potency: inactive

## C=C1c2cccc(O)c2C(O)=C2C(=O)[C@]3(O)C(O)=C(C(N)=O)C(=O)[C@@H](N(C)C)[C@@H]3[C@@H](O)[C@H]12
[1]
  Potency: inactive
[2]
  outcome: inactive
[3]
  Potency: inactive
[4]
  Potency: inactive
[5]
  Potency: inactive

## CC(C)[C@@H]1CC[C@@H](C)CC1=O
[1]
  Potency: inactive
[2]
  outcome: inactive
[3]
  Potency: inactive
[4]
  Potency: inactive
[5]
  Potency: inactive

## Cc1cc2c(OCC(CNC(C)(C)C)OC(=O)c3ccccc3)cccc2[nH]1 (stereo not drawn)
[1]
  Potency: inactive
[2]
  outcome: inactive
[3]
  Potency: inactive
[4]
  Potency: inactive
[5]
  Potency: inactive

## Nc1nc(-c2ccccc2)c(Br)c(=O)[nH]1
[1]
  Potency: inactive
[2]
  outcome: inactive
[3]
  Potency: inactive
[4]
  Potency: inactive
[5]
  Potency: inactive

## CN(C)CCOC(=O)C(c1ccccc1)C1(O)CCCC1 (stereo not drawn)
[1]
  Potency: inactive
[2]
  outcome: inactive
[3]
  Potency: inactive
[4]
  Potency: inactive
[5]
  Potency: inactive

## CC(=O)O[C@H]1C[C@@H]2CC[C@@H]3[C@H](CC[C@@]4(C)[C@H]3C[C@H]([N+]3(C)CCCCC3)[C@@H]4OC(C)=O)[C@@]2(C)C[C@@H]1N1CCCCC1
[1]
  Potency: inactive
[2]
  outcome: inactive
[3]
  Potency: inactive
[4]
  Potency: inactive
[5]
  Potency: inactive

## CC(C)CCCC(C)N (stereo not drawn)
[1]
  Potency: inactive
[2]
  outcome: inactive
[3]
  Potency: inactive
[4]
  Potency: inactive
[5]
  Potency: inactive

## CC(C)(C)NC[C@H](O)COc1cccc2c1CCCC2=O
[1]
  Potency: inactive
[2]
  outcome: inactive
[3]
  Potency: inactive
[4]
  Potency: inactive
[5]
  Potency: inactive

## CC(=O)NCCCCCC(=O)O
[1]
  Potency: inactive
[2]
  outcome: inactive
[3]
  Potency: inactive
[4]
  Potency: inactive
[5]
  Potency: inactive

## O=C(O)Cc1csc(-c2ccc(Cl)cc2)n1
[1]
  Potency: inactive
[2]
  outcome: inactive
[3]
  Potency: inactive
[4]
  Potency: inactive
[5]
  Potency: inactive

## OC1C(O)C(O)C(O)C(O)C1O (stereo not drawn)
[1]
  Potency: inactive
[2]
  outcome: inactive
[3]
  Potency: inactive
[4]
  Potency: inactive
[5]
  Potency: inactive

## COc1cc(NS(=O)(=O)c2ccc(N)cc2)ncn1
[1]
  Potency: inactive
[2]
  outcome: inactive
[3]
  Potency: inactive
[4]
  Potency: inactive
[5]
  Potency: inactive

## O=C(CCCN1CC=C(n2c(=O)[nH]c3ccccc32)CC1)c1ccc(F)cc1
[1]
  Potency: inactive
[2]
  outcome: inactive
[3]
  Potency: inactive
[4]
  Potency: inactive
[5]
  Potency: inactive

## CC(=O)Oc1ccc(C)cc1
[1]
  Potency: inactive
[2]
  outcome: inactive
[3]
  Potency: inactive
[4]
  Potency: inactive
[5]
  Potency: inactive

## CCN(CC)CCOC(=O)C1(c2ccccc2)CCCC1
[1]
  Potency: inactive
[2]
  outcome: inactive
[3]
  Potency: inactive
[4]
  Potency: inactive
[5]
  Potency: inactive

## CCc1nn(CCCN2CCN(c3cccc(Cl)c3)CC2)c(=O)n1CCOc1ccccc1
[1]
  Potency: inactive
[2]
  outcome: inactive
[3]
  Potency: inactive
[4]
  Potency: inactive
[5]
  Potency: 10.3 µM (active)

## Nc1nc(N)c(-c2ccccc2)s1
[1]
  Potency: inactive
[2]
  outcome: inactive
[3]
  Potency: inactive
[4]
  Potency: inactive
[5]
  Potency: inactive

## CC[C@]12CCCN3CCc4c(n(c5ccccc45)C(=O)C1)[C@@H]32
[1]
  Potency: inactive
[2]
  outcome: inactive
[3]
  Potency: inactive
[4]
  Potency: inactive
[5]
  Potency: 5.56 µM (active) and 5.8 µM (active)

## O=C(O)c1ccc(S(=O)(=O)N(Cl)Cl)cc1
[1]
  Potency: inactive
[2]
  outcome: inactive
[3]
  Potency: inactive
[4]
  Potency: inactive
[5]
  Potency: inactive

## Nc1ccc(S(=O)(=O)NCc2ccccc2)cc1
[1]
  Potency: inactive
[2]
  outcome: inactive
[3]
  Potency: inactive
[4]
  Potency: inactive
[5]
  Potency: inactive

## C[C@@]12C(=O)OC(=O)[C@]1(C)C1CCC2O1
[1]
  Potency: inactive
[2]
  outcome: inactive
[3]
  Potency: 0.501 µM (active)
[4]
  Potency: 0.698 µM (active)
[5]
  Potency: 3.12 µM (active)

## CCOC(=O)c1ccc(N)cc1
[1]
  Potency: inactive
[2]
  outcome: inactive
[3]
  Potency: inactive
[4]
  Potency: inactive
[5]
  Potency: inactive

## CCOc1cc(OCC)c(C(=O)CCC(=O)O)cc1OCC
[1]
  Potency: inactive
[2]
  outcome: inactive
[3]
  Potency: inactive
[4]
  Potency: inactive
[5]
  Potency: inactive

## CC(=O)Nc1ccc(OCC(O)CNC(C)C)cc1 (stereo not drawn)
[1]
  Potency: inactive
[2]
  outcome: inactive
[3]
  Potency: inactive
[4]
  Potency: inactive
[5]
  Potency: inactive

## CCN1/C(=C/C=C/c2sc3ccccc3[n+]2CC)Sc2ccccc21
[1]
  Potency: 3.16 µM (active)
[2]
  outcome: inactive
[3]
  Potency: 7.94 µM (active)
[4]
  Potency: 5.8 µM (active)
[5]
  Potency: 18.4 µM (active)

## NS(=O)(=O)c1cc(C(=O)O)cc(N2CCCC2)c1Oc1ccccc1
[1]
  Potency: inactive
[2]
  outcome: inactive
[3]
  Potency: inactive
[4]
  Potency: inactive
[5]
  Potency: inactive

## NC(=O)n1c(O)c(C(=O)c2cccs2)c2cc(Cl)ccc21
[1]
  Potency: inactive
[2]
  outcome: inactive
[3]
  Potency: inactive
[4]
  Potency: inactive
[5]
  Potency: inactive

## COP(=O)(OC)OC(c1ccc(Cl)cc1)P(=O)(OC)OC (stereo not drawn)
[1]
  Potency: inactive
[2]
  outcome: inactive
[3]
  Potency: inactive
[4]
  Potency: inactive
[5]
  Potency: inactive

## CC(C)(C)NCC(O)COc1cccc2c1C[C@H](O)[C@H](O)C2 (stereo partly drawn)
[1]
  Potency: inactive
[2]
  outcome: inactive
[3]
  Potency: inactive
[4]
  Potency: inactive
[5]
  Potency: inactive

## Cc1cc(CC(=O)O)c(C)n1-c1ccc(Cl)cc1
[1]
  Potency: inactive
[2]
  outcome: inactive
[3]
  Potency: inactive
[4]
  Potency: inactive
[5]
  Potency: inactive

## CC(C)[N+](C)(C)CC(O)COc1cccc2ccccc12 (stereo not drawn)
[1]
  Potency: inactive
[2]
  outcome: inactive
[3]
  Potency: inactive
[4]
  Potency: inactive
[5]
  Potency: inactive

## C/C=C/c1ccc(O)c(OC)c1
[1]
  Potency: inactive
[2]
  outcome: inactive
[3]
  Potency: inactive
[4]
  Potency: inactive
[5]
  Potency: inactive

## NCCNc1cccc2ccccc12
[1]
  Potency: inactive
[2]
  outcome: inactive
[3]
  Potency: inactive
[4]
  Potency: inactive
[5]
  Potency: inactive

## CCOC(=O)[C@H](CCc1ccccc1)N[C@@H](C)C(=O)N1[C@H](C(=O)O)C[C@@H]2CCC[C@@H]21
[1]
  Potency: inactive
[2]
  outcome: inactive
[3]
  Potency: inactive
[4]
  Potency: inactive
[5]
  Potency: inactive

## Cc1cccc(C)c1NC(=O)CN1CCCC1
[1]
  Potency: inactive
[2]
  outcome: inactive
[3]
  Potency: inactive
[4]
  Potency: inactive
[5]
  Potency: inactive

## CC(=O)Nc1ccc(OC(=O)c2ccccc2OC(C)=O)cc1
[1]
  Potency: inactive
[2]
  outcome: inactive
[3]
  Potency: inactive
[4]
  Potency: inactive
[5]
  Potency: inactive

## CCC(CC)(CC(=O)Nc1cccc(/C=C/c2nc(C3CCC3)cs2)c1)C(=O)O
[1]
  Potency: inactive
[2]
  outcome: inactive
[3]
  Potency: inactive
[4]
  Potency: inactive
[5]
  Potency: inactive

Source: PubChem BioAssay (NCATS)
